Among the data in PubChem BioAssay (Tox21) are Potency values, retold here.

Experiment [1] in a line: qHTS assay to identify small molecule antagonists of the estrogen related receptor (ERR) signaling pathway - cell viability counter screen (AID 1224818).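 Also: series mostly up to about 46 µM; viability measured after 17.5 h of compound exposure.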 The essentials:
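Quantitative high-throughput viability counter screen in ERR cells. Compounds (DMSO) incubated 17.5 h at 37 C; read-out was CellTiter-Fluor fluorescence.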
A general note: Quantitative high-throughput screening tests each substance at several concentrations.

Experiment [2] is described as follows: qHTS assay to identify small molecule antagonists of the estrogen related receptor (ERR) signaling pathway (AID 1224819; also: nearly all actives have a fitted effect of over 50% in size; also: potency is read from the fitted curve at half-maximal effect). The essentials:
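ERR reporter cell line (NTP) plated at 2,000 cells/well, settled 6 h at 37C/5% CO2, then exposed to LOPAC compounds for 18 h at 37C. One-Glo luciferase luminescence read after 30 min at room temperature.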

Experiment [3] in a line: qHTS assay to identify small molecule agonists of the estrogen related receptor (ERR) signaling pathway (AID 1224820). Also: potency is read from the fitted curve at half-maximal effect. The essentials: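 After 6 h plating (2,000 cells/well) and 18 h compound treatment at 37 C, ERR cells were lysed with One-Glo and luminescence read after 30 min at room temperature.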
In experiment [4] the test system is estrogen-related receptor alpha (ERRalpha) with PGC-1alpha coactivator, human. The experiment is described as follows: qHTS assay to identify small molecule antagonists of the estrogen related receptor signaling pathway with the pleiotropic PPARgamma coactivator (PGC) (AID 1224821; calls by dose curve; also: nearly all actives have a fitted effect of over 50% in size; also: potency is read from the fitted curve at half-maximal effect). The essentials:
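Luminescence from One-Glo luciferase reagent (30 min, room temperature) measured after 18 h compound treatment at 37 °C. Cells carry the PGC/ERR reporter and were seeded 6 h prior to dosing.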

A short description of experiment [5]: qHTS assay to identify small molecule antagonists of the estrogen related receptor signaling pathway with the pleiotropic PPARgamma coactivator (PGC) cell viability counter screen (AID 1224822; also: series mostly up to about 46 µM). The procedure, abridged:
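Cytotoxicity in the PGC/ERR cell line is assessed with CellTiter-Fluor, read as fluorescence intensity 30 min after reagent addition, following 17.5 h compound treatment at 37 C.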

Experiment [6] in a line: qHTS assay to identify small molecule agonists of the estrogen related receptor signaling pathway with the pleiotropic PPARgamma coactivator (PGC) (AID 1224823). Also: potency is read from the fitted curve at half-maximal effect. The essentials:
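Luminescence from One-Glo reagent (30 min, room temperature) was read after 18 h compound treatment at 37 C of PGC/ERR cells plated 6 h beforehand; compounds delivered in DMSO by pin tool.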

Results filed as inconclusive are left out. Activity calls are given as the source filed them. Unless noted, calls follow the shape of the dose curve; as a rule, active = well fitted curve in the direction sought with a large enough effect in the repeat runs; inconclusive = weak or mixed curves; inactive = no such curve, though single readings can be large; an effect the other way counts as inactive or inconclusive.

For `NC(N)=[N+]1CCc2ccccc2C1`, the Potency result in experiment [1], in experiment [2], in experiment [3], in experiment [4], in experiment [5] and in experiment [6] was “inactive” each time.

On to `NC(C(=O)N[C@@H]1C(=O)N2C(C(=O)O)=C(Cl)CS[C@H]12)c1ccccc1` (stereo not given in full), for which the Potency result in experiment [1], in experiment [2], in experiment [3], in experiment [4], in experiment [5] and in experiment [6] was “inactive” in each case.

For `Nc1ncnc2c1ncn2C1CCCO1` (stereo not given), the Potency result in experiment [1], in experiment [2], in experiment [3], in experiment [4], in experiment [5] and in experiment [6] was “inactive” throughout.

For the compound `Fc1ccc(CN(C2=NCCN2)c2c(Cl)cccc2Cl)cc1`, the Potency entry in experiment [1], in experiment [2], in experiment [3], in experiment [4], in experiment [5] and in experiment [6] was “inactive” throughout.

In the case of `O=c1[nH]c2ccccc2c2ccccc12`, the Potency entry in experiment [1], in experiment [2], in experiment [3], in experiment [4], in experiment [5] and in experiment [6] was “inactive” throughout.

For `O=C(O)C1=CCCN(CCON=C(c2ccccc2)c2ccccc2)C1`, the Potency result in experiment [1], in experiment [2], in experiment [3], in experiment [4], in experiment [5] and in experiment [6] was “inactive” throughout.

As for `N=c1c[n+](N2CCOCC2)[n-]o1`, the Potency entry in experiment [1], in experiment [2], in experiment [3], in experiment [4], in experiment [5] and in experiment [6] was “inactive” throughout.

As to `Cc1cccc(/C=C/c2ccccc2)n1`, the Potency entry in experiment [1], in experiment [2], in experiment [4] and in experiment [5] was “inactive” throughout. Besides, the Potency in experiment [3] is 13.3 µM (active); in experiment [6] it was 13.9 µM (active).

As for `N=S(=O)(O)Cc1noc2ccccc12`, the Potency result in experiment [1], in experiment [2], in experiment [3], in experiment [4], in experiment [5] and in experiment [6] was “inactive” in each case.

Take `CCCn1c(=O)c(C)cn2nc(N)nc12`: the Potency result in experiment [1], in experiment [2], in experiment [3], in experiment [4], in experiment [5] and in experiment [6] was “inactive” each time.

On to `OC[C@H]1NC[C@@H](O)[C@@H]1O`, for which the Potency entry in experiment [1], in experiment [2], in experiment [3], in experiment [4], in experiment [5] and in experiment [6] was “inactive” each time.

As for `CN(C)C(N)=NCCC[C@H](N)C(=O)O`, the Potency entry in experiment [1], in experiment [2], in experiment [3], in experiment [4], in experiment [5] and in experiment [6] was “inactive” in each case.

For the compound `CCN(CC)CCOC(=O)c1cc(Cl)c(N)cc1OC`, the Potency result in experiment [1], in experiment [2], in experiment [3], in experiment [4], in experiment [5] and in experiment [6] was “inactive” each time.

As to `COc1ccc(CCN(C)CCc2ccc(OC)c(OC)c2)cc1OC`, the Potency result in experiment [1], in experiment [2], in experiment [3], in experiment [4], in experiment [5] and in experiment [6] was “inactive” throughout.

Consider `CCCN(CCc1ccccc1)C1CCc2c(O)cccc2C1` (stereo not given), for which the Potency entry in experiment [1], in experiment [2], in experiment [3], in experiment [4], in experiment [5] and in experiment [6] was “inactive” each time.

Take `O=S(=O)(c1cccc2c(Cl)cccc12)N1CCCNCC1`: the Potency result in experiment [1], in experiment [2], in experiment [3], in experiment [4], in experiment [5] and in experiment [6] was “inactive” in each case.

`CC1CCN(CC[C@H]2CCCN2S(=O)(=O)c2cccc(O)c2)CC1`: the Potency result in experiment [1], in experiment [2], in experiment [3], in experiment [4], in experiment [5] and in experiment [6] was “inactive” each time.

Turning to `CC1=C(C(=O)O)N2C(=O)[C@@H](NC(=O)C(N)c3ccccc3)[C@H]2SC1` (stereo not given in full), the Potency result in experiment [1], in experiment [2], in experiment [3], in experiment [4], in experiment [5] and in experiment [6] was “inactive” throughout.

As for `Oc1ccc(Cn2cc[nH]c2=S)cc1`, the Potency entry in experiment [1], in experiment [2], in experiment [3], in experiment [4], in experiment [5] and in experiment [6] was “inactive” each time.

Consider `CN1C2CCC1CC(OC(=O)C(O)c1ccccc1)C2` (stereo not given), for which the Potency entry in experiment [1], in experiment [2], in experiment [3], in experiment [4], in experiment [5] and in experiment [6] was “inactive” in each case.

Regarding `O=C(O)c1cc(=O)cc(C(=O)O)[nH]1`, the Potency entry in experiment [1], in experiment [2], in experiment [3], in experiment [4], in experiment [5] and in experiment [6] was “inactive” throughout.

On to `CCN(CC)CCNC(=O)c1ccc(NS(C)(=O)=O)cc1`, for which the Potency entry in experiment [1], in experiment [2], in experiment [3], in experiment [4], in experiment [5] and in experiment [6] was “inactive” throughout.

For `Nn1nnc2ccccc21`, the Potency entry in experiment [1], in experiment [2], in experiment [3], in experiment [4], in experiment [5] and in experiment [6] was “inactive” in each case.

As for `OC[C@H]1O[C@H](n2cnc3c(N[C@H]4CCC[C@@H]4O)ncnc32)[C@H](O)[C@@H]1O`, the Potency entry in experiment [1], in experiment [2], in experiment [3], in experiment [4] and in experiment [5] was “inactive” each time. Moreover, the Potency in experiment [6] is 9.08 µM (active).

On to `CCCCCCCCCCCCCCCCCC(=O)OC(CC(=O)O)C[N+](C)(C)C` (stereo not given), for which the Potency result in experiment [1], in experiment [2], in experiment [3], in experiment [4], in experiment [5] and in experiment [6] was “inactive” in each case.

With `N[C@@H](Cn1ccc(=O)c(O)c1)C(=O)O`, the Potency result in experiment [1], in experiment [2], in experiment [3], in experiment [4], in experiment [5] and in experiment [6] was “inactive” in each case.

As to `COc1cccc(-c2cc(=O)c3ccccc3o2)c1N`, the Potency entry in experiment [1], in experiment [2], in experiment [4] and in experiment [5] was “inactive” in each case. The Potency in experiment [3] is 1.96 µM (active); in experiment [6] it was 1.88 µM (active).

For the compound `CC(O)C(O)[C@H]1CNc2nc(N)[nH]c(=O)c2N1` (stereo not given in full), the Potency result in experiment [1], in experiment [2], in experiment [3], in experiment [4], in experiment [5] and in experiment [6] was “inactive” each time.

On to `O=c1c2ccccc2nc2n1CCc1c-2[nH]c2ccccc12`, for which the Potency result in experiment [1], in experiment [2], in experiment [4] and in experiment [5] was “inactive” throughout. The Potency was 2.28 µM (active) in experiment [3] and 13.3 µM (active) in experiment [6].

In the case of `CCN1/C(=C/C(C)=O)Sc2ccc(OC)cc21`, the Potency entry in experiment [1], in experiment [3], in experiment [5] and in experiment [6] was “inactive” in each case. The figures for the Potency in experiment [2] and in experiment [4] were 11.9 µM (active) and 5.11 µM (active), respectively.
